# Laboratory results reported in PubChem BioAssay.
# The source made the active and inactive calls. Cut-off read from the data, not from the text of the source, unless noted: active = inhibition above about 42%; inactive = the rest.
# Test system: not listed separately
# Assay: StAR promoter reporter inhibitors, counter-screen for LRH-1 inverse agonist project, cell-based, luminescence, high throughput (AID 651611; in the data active = inhibition above about 28%)
# Conditions: StAR promoter luciferase reporter counterscreen, at 3.6 µM, stronger effect = higher value
row,Compound,inhibition
1,Cc1ccc(CNC(=O)CN2C(=O)NC3(CCCC3)C2=O)cc1,5.83% (inactive)
2,CN(C)c1ccc(NC(=O)CN2CCC(NC(=O)C3CCCCC3)CC2)cc1,12.2% (inactive)
3,Cc1ccc[n+](CC(=O)Nc2ccc([N+](=O)[O-])cc2)c1,12.6% (inactive)
4,Cc1cc(/C=N/n2cnnc2)c(C)n1-c1ccc(OCc2ccc(Cl)cc2)cc1,-11% (inactive)
5,COc1ccc(OC)c(NC(=O)c2ccccc2NC(=O)c2ccco2)c1,12.6% (inactive)
6,COc1cc(-c2cc(C(=O)NCc3ccc(S(N)(=O)=O)cc3)c3ccccc3n2)cc(OC)c1OC,27.1% (inactive)
7,O=C(COc1ccc(F)c(Cl)c1)Nc1ccc(N2CCOCC2)cc1,3.59% (inactive)
8,Nn1c(SCC(=O)Nc2c(F)cc(F)cc2Br)nnc1C1CCCCC1,6.71% (inactive)
9,COc1ccc(NS(=O)(=O)c2ccc(-c3coc(C)n3)cc2)cc1OC,15.6% (inactive)
10,COC(=O)c1ccc(NC(=O)CSc2nn3c(=O)c(C)nnc3s2)cc1,5.82% (inactive)
11,CCc1ccc2oc(C(=O)NCc3ccncc3)c(C)c2c1,-4.67% (inactive)
12,O=C(COC(=O)c1ccc(S(=O)(=O)N2CCCC2)cc1)Nc1ccc(N2CCOCC2)cc1,18.1% (inactive)
13,Cc1ccc(S(=O)(=O)NCc2ccncc2)cc1,5.31% (inactive)
14,CCOc1ccc(NC(=O)CSc2nccn(-c3ccc4c(c3)OCCO4)c2=O)cc1,-5.61% (inactive)
15,O=C(CCl)Nc1cccn2ncnc12,33.1% (active)
16,CCC(=O)N1CCN(c2ccc(Cl)cc2NC(=O)c2ccc([N+](=O)[O-])o2)CC1,22.8% (inactive)
17,COc1ccc(-c2cc3ccccc3oc2=O)cc1NC(=O)c1ccc([N+](=O)[O-])o1,-51.4% (inactive)
18,CCCn1c2c(c(=N)c3c1CCC3)CCCC2,4.81% (inactive)
19,O=C(NCCCc1ccccc1)c1cc([N+](=O)[O-])ccc1Cl,23.3% (inactive)
20,CN(CC(=O)Nc1ccc(N2CCOCC2)cc1)CC(=O)Nc1ccc(N2CCOCC2)cc1,4.02% (inactive)

row,Compound,inhibition
1,CC(=O)c1ccc(NC(=O)C(C)O/N=C(\N)c2ccccc2)cc1 (stereo not given),10.5% (inactive)
2,CC(=O)c1ccsc1-c1c(C)cc2oc(=O)cc(-c3ccccc3)c2c1C,8.02% (inactive)
3,COc1cc(NC(=O)c2ccc([N+](=O)[O-])o2)ccc1NC(=O)c1cccs1,30.9% (active)
4,CCCCCOc1ccc(Br)cc1CSC(=N)N,41.5% (active)
5,CC(C)Oc1cccc(-c2cc(C(=O)NN3CCOCC3)c3ccccc3n2)c1,17.5% (inactive)
6,O=C(N/N=C/c1ccc([N+](=O)[O-])s1)c1ccccc1Br,40.1% (active)
7,COc1ccc(-c2c(C)nn3c(NC4CCCC4)cc(C)nc23)cc1OC,25.9% (inactive)
8,C=CCOc1ccccc1CN(C(=O)CCl)c1ccc2c(c1)OCO2,7.87% (inactive)
9,CCOc1ccc(CCNC(=O)COC(=O)/C=C/c2ccc(OC(F)F)c(OC)c2)cc1OCC,12.5% (inactive)
10,CCCOc1ccc2oc(=O)c3c(c2c1)CCCN3C(=O)CN1CCN(c2ncccn2)CC1,6.16% (inactive)
11,CCN1C(=O)c2cccc3c(NC(=O)c4ccc(S(=O)(=O)N5CCOCC5)cc4)ccc1c23,40.3% (active)
12,Cc1ccc(NC(=O)CSc2nnc(CCCCCNC(=O)OC(C)(C)C)o2)c(C)c1,12.2% (inactive)
13,COc1ccc2c(c1)C1C=CCC1C(c1cc3c(cc1Br)OCO3)N2 (stereo not given),-3.15% (inactive)
14,Cc1cc2oc(=O)cc(-c3ccccc3)c2c(C)c1-c1ccc(CO)cc1,10.8% (inactive)
15,CCN(CC)CC(=O)Nc1ccc(-c2nc3cc(NC(=O)CN(CC)CC)ccc3o2)cc1,-9.81% (inactive)
16,O=C1C(=C(I)I)c2ccccc2-c2ccccc21,2.21% (inactive)
17,O=C(Nc1ccc(N2CCOCC2)c(Cl)c1)c1ccc([N+](=O)[O-])o1,-80.2% (inactive)
18,COc1cc(CCNc2ccc3nnc(-c4ccccc4)n3n2)cc(OC)c1OC,50.7% (active)
19,CCCc1cc(=O)oc2cc(OCC(=O)NC3CC(C)(C)NC(C)(C)C3)ccc12,-0.91% (inactive)
20,CC(=O)Oc1ccc2oc(=O)c3c(c2c1)CCCN3C(=O)CN1CCN(c2ncccn2)CC1,12.8% (inactive)

# Molecular target: Nuclear receptor subfamily 5 group A member 2 (Homo sapiens) (UniProt O00482)
# Assay: NR5A2 activity suppression in reporter cells – cell-based, luminescence, confirmation (AID 651613);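 note: HEK293T cells co-transfected with LRH-1 and StAR promoter luciferase reporter; 0% = vehicle wells and 100% = parental cells lacking receptor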
# Conditions: cell-based LRH-1 luciferase reporter, inverse agonism; at 3.6 µM; stronger effect = higher value
# Chain of Nuclear receptor subfamily 5 group A member 2 (Homo sapiens) (O00482 whole entry, looked up): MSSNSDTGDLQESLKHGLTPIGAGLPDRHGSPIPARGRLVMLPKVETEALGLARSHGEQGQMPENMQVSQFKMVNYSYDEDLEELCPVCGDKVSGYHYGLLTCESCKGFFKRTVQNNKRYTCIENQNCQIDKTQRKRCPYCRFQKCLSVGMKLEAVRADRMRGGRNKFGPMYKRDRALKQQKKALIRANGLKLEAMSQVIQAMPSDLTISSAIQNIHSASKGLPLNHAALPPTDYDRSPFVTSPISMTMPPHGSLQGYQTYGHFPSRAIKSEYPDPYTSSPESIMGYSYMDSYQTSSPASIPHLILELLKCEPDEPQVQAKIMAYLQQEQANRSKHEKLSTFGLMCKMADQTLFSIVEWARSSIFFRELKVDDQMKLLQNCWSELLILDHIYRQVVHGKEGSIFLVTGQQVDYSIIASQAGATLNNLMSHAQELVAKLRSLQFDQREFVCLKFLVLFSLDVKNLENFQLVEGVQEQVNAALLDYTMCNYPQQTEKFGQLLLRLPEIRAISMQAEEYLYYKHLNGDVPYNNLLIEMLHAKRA
row,Compound,inhibition
1,Cc1ccc(CNC(=O)CN2C(=O)NC3(CCCC3)C2=O)cc1,33.5% (inactive)
2,CN(C)c1ccc(NC(=O)CN2CCC(NC(=O)C3CCCCC3)CC2)cc1,62.6% (active)
3,Cc1ccc[n+](CC(=O)Nc2ccc([N+](=O)[O-])cc2)c1,63.1% (active)
4,Cc1cc(/C=N/n2cnnc2)c(C)n1-c1ccc(OCc2ccc(Cl)cc2)cc1,27.8% (inactive)
5,COc1ccc(OC)c(NC(=O)c2ccccc2NC(=O)c2ccco2)c1,45.3% (active)
6,COc1cc(-c2cc(C(=O)NCc3ccc(S(N)(=O)=O)cc3)c3ccccc3n2)cc(OC)c1OC,20.3% (inactive)
7,O=C(COc1ccc(F)c(Cl)c1)Nc1ccc(N2CCOCC2)cc1,36% (inactive)
8,Nn1c(SCC(=O)Nc2c(F)cc(F)cc2Br)nnc1C1CCCCC1,38.9% (inactive)
9,COc1ccc(NS(=O)(=O)c2ccc(-c3coc(C)n3)cc2)cc1OC,65.6% (active)
10,COC(=O)c1ccc(NC(=O)CSc2nn3c(=O)c(C)nnc3s2)cc1,61.3% (active)
11,CCc1ccc2oc(C(=O)NCc3ccncc3)c(C)c2c1,53.2% (active)
12,O=C(COC(=O)c1ccc(S(=O)(=O)N2CCCC2)cc1)Nc1ccc(N2CCOCC2)cc1,48.5% (active)
13,Cc1ccc(S(=O)(=O)NCc2ccncc2)cc1,54.7% (active)
14,CCOc1ccc(NC(=O)CSc2nccn(-c3ccc4c(c3)OCCO4)c2=O)cc1,55% (active)
15,O=C(CCl)Nc1cccn2ncnc12,49.3% (active)
16,CCC(=O)N1CCN(c2ccc(Cl)cc2NC(=O)c2ccc([N+](=O)[O-])o2)CC1,64.7% (active)
17,COc1ccc(-c2cc3ccccc3oc2=O)cc1NC(=O)c1ccc([N+](=O)[O-])o1,16% (inactive)
18,CCCn1c2c(c(=N)c3c1CCC3)CCCC2,61.8% (active)
19,O=C(NCCCc1ccccc1)c1cc([N+](=O)[O-])ccc1Cl,71% (active)
20,CN(CC(=O)Nc1ccc(N2CCOCC2)cc1)CC(=O)Nc1ccc(N2CCOCC2)cc1,52.1% (active)

row,Compound,inhibition
1,CC(=O)c1ccc(NC(=O)C(C)O/N=C(\N)c2ccccc2)cc1 (stereo not given),51.7% (active)
2,CC(=O)c1ccsc1-c1c(C)cc2oc(=O)cc(-c3ccccc3)c2c1C,64.7% (active)
3,COc1cc(NC(=O)c2ccc([N+](=O)[O-])o2)ccc1NC(=O)c1cccs1,61.1% (active)
4,CCCCCOc1ccc(Br)cc1CSC(=N)N,99.7% (active)
5,CC(C)Oc1cccc(-c2cc(C(=O)NN3CCOCC3)c3ccccc3n2)c1,40.7% (inactive)
6,O=C(N/N=C/c1ccc([N+](=O)[O-])s1)c1ccccc1Br,57.5% (active)
7,COc1ccc(-c2c(C)nn3c(NC4CCCC4)cc(C)nc23)cc1OC,62.9% (active)
8,C=CCOc1ccccc1CN(C(=O)CCl)c1ccc2c(c1)OCO2,68.8% (active)
9,CCOc1ccc(CCNC(=O)COC(=O)/C=C/c2ccc(OC(F)F)c(OC)c2)cc1OCC,51.5% (active)
10,CCCOc1ccc2oc(=O)c3c(c2c1)CCCN3C(=O)CN1CCN(c2ncccn2)CC1,53.4% (active)
11,CCN1C(=O)c2cccc3c(NC(=O)c4ccc(S(=O)(=O)N5CCOCC5)cc4)ccc1c23,62% (active)
12,Cc1ccc(NC(=O)CSc2nnc(CCCCCNC(=O)OC(C)(C)C)o2)c(C)c1,47.9% (active)
13,COc1ccc2c(c1)C1C=CCC1C(c1cc3c(cc1Br)OCO3)N2 (stereo not given),37% (inactive)
14,Cc1cc2oc(=O)cc(-c3ccccc3)c2c(C)c1-c1ccc(CO)cc1,71.5% (active)
15,CCN(CC)CC(=O)Nc1ccc(-c2nc3cc(NC(=O)CN(CC)CC)ccc3o2)cc1,42.5% (active)
16,O=C1C(=C(I)I)c2ccccc2-c2ccccc21,10.4% (inactive)
17,O=C(Nc1ccc(N2CCOCC2)c(Cl)c1)c1ccc([N+](=O)[O-])o1,9.33% (inactive)
18,COc1cc(CCNc2ccc3nnc(-c4ccccc4)n3n2)cc(OC)c1OC,37.5% (inactive)
19,CCCc1cc(=O)oc2cc(OCC(=O)NC3CC(C)(C)NC(C)(C)C3)ccc12,53% (active)
20,CC(=O)Oc1ccc2oc(=O)c3c(c2c1)CCCN3C(=O)CN1CCN(c2ncccn2)CC1,58% (active)
